This is part of a sample that, as a whole, favours compounds with a hit. Of some 83,000 tested, about 20% had one in any assay.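 Negative percent growth values reflect cell death: -40 means 40% of the cells present at the start died, and -100 means all died.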 Unmarked numbers belong to inactive results. Activity calls are given as the source filed them. Rule for the calls: active = growth percent below 10; inactive = the rest.
Legend:
Experiment in all cases: NCI-60 one-dose screen, 48 h (100 = growth as untreated, 0 = no growth, -100 = all killed)
RPMI-8226 leukemia = details: 10 µM
OVCAR-8 ovarian = details: 10 µM
OVCAR-5 ovarian = details: 10 µM
OVCAR-4 ovarian = details: 10 µM
SK-OV-3 ovarian = details: 10 µM
IGROV1 ovarian = details: 10 µM
OVCAR-3 ovarian = details: 10 µM
HS 578T breast = details: 10 µM
NCI/ADR-RES ovarian = details: 10 µM
BT-549 breast = details: 10 µM
MDA-MB-435 melanoma = details: 10 µM
SW-620 colon = details: 10 µM
MCF7 breast = details: 10 µM unless noted
HCC-2998 colon = details: 10 µM
KM12 colon = details: 10 µM
T-47D breast = details: 10 µM
HCT-116 colon = details: 10 µM

Row | Compound | growth (RPMI-8226 leukemia) | growth (OVCAR-8 ovarian) | growth (OVCAR-5 ovarian) | growth (OVCAR-4 ovarian) | growth (SK-OV-3 ovarian) | growth (IGROV1 ovarian) | growth (OVCAR-3 ovarian) | growth (HS 578T breast) | growth (NCI/ADR-RES ovarian) | growth (BT-549 breast) | growth (MDA-MB-435 melanoma) | growth (SW-620 colon) | growth (MCF7 breast) | growth (HCC-2998 colon) | growth (KM12 colon) | growth (T-47D breast) | growth (HCT-116 colon)
1 | O=C(Cc1nc2ccc([N+](=O)[O-])cc2nc1CC(=O)c1cccnc1)c1cccnc1 | 94.5% | 31.2% | 101% | 57.7% | 47.9% | 73.9% | 65.1% | 7.13% (active) | 30.4% | 8.87% (active) | 89.8% | 81.3% | 47.4% | 96.2% | 63.1% | – | –
2 | O=C(NCCNC(=O)c1ccc(Cl)cc1Cl)c1ccc(Cl)cc1Cl | 97.8% | 94.7% | 119% | 104% | 98.7% | 100% | 111% | 107% | 97.6% | 111% | 106% | 113% | 102% | 100% | 105% | 99.3% | 104%
3 | Cc1cc(O)ccc1O | 59.5% | 104% | 116% | 98.5% | 112% | 114% | 110% | 103% | 96.5% | 83.5% | 97.7% | 117% | 94.7% | 121% | 105% | 101% | –
4 | CCCCNC(=O)C(=O)NCCCC | 106% | 105% | 113% | 108% | 123% | 113% | 108% | 96.6% | – | 98.8% | 104% | 104% | 94.1% | 114% | 102% | – | 104%
5 | NC(C(=O)O)c1ccc([N+](=O)[O-])cc1 (centres undefined) | 116% | 112% | 92.2% | 107% | 96.4% | 109% | 107% | 117% | 105% | – | 111% | 109% | 95.3% | – | – | 99.3% | –
6 | O=C1NC(=O)C2C(=O)NC(=O)C1C21CCc2ccccc21 (centres undefined) | 115% | 103% | 110% | 105% | 116% | 109% | 115% | 89% | 100% | 106% | 112% | 101% | 93.1% | 115% | 105% | – | 96.7%
7 | CC(C)(C)n1nc(C2CC2)c(Br)c1NC(=O)c1ccccc1F | 96.7% | 101% | 104% | 87.1% | 94.5% | 99.3% | 117% | 94.9% | 103% | 110% | 102% | 105% | 95.7% | – | 98.5% | 108% | 109%
8 | COc1ccc2c(c1)CCc1c-2n[nH]c1-c1[nH]nc2c1CCc1cc(OC)ccc1-2 | 61.2% | 84.7% | 89.6% | 77.3% | 77% | 62.4% | 41.3% | 48.7% | – | 54.6% | -5.37% (active) | 45% | 12.6% | 80.9% | 47.6% | – | 32.4%
9 | OCCN(CCO)C(=S)S | 111% | 100% | 120% | 118% | 127% | 111% | 121% | 99.7% | 105% | 110% | 108% | 106% | 98.2% | 113% | 107% | – | 109%
10 | CC(=O)CC(=O)N(C)C | 97.9% | 101% | 104% | 101% | 108% | 109% | 112% | 98.3% | 100% | 99.5% | 98.2% | 101% | 94.8% | 108% | 102% | – | 95.6%
11 | Cc1cc(=O)cc(C)n1-c1ccccc1 | 97.6% | 109% | 98.3% | 100% | 94.7% | 114% | 120% | 113% | 98.9% | – | 110% | 107% | 94.4% | 107% | 104% | 91.7% | 98.4%
12 | CCOC(=O)c1cc(/C=C/c2ccc(Cl)cc2Cl)on1 | 2.84% (active) | 24.1% | 58.8% | 76% | 104% | 82.2% | 24.4% | 71.8% | -34.9% (active) | 26.3% | 66.8% | -13.6% (active) | 0.711% (active) | 82% | – | – | -86.6% (active)
13 | COc1ccc(C2OC(N)=C(O)C2=O)cc1OC (centres undefined) | 104% | 105% | 96.7% | 103% | 99.5% | 106% | 114% | 70.1% | 103% | 102% | 110% | 103% | 93.8% | 107% | 109% | – | 99.7%
14 | CCCCCCCCCCCCCC(=O)Oc1ccc[nH]c1=O | 95.7% | 94.9% | 97.1% | 102% | 88.8% | 97.8% | 103% | 98.1% | 99.8% | 94.4% | 113% | 101% | 95.8% | 109% | 92.7% | – | 94.6%
15 | COc1cccc(COC(=O)Nc2ccccc2)c1OC | 90.1% | 96.9% | 105% | 117% | 111% | 101% | 111% | 115% | 105% | 107% | 91.7% | 114% | 97.6% | – | 106% | 93.1% | 104%
16 | COc1cc(OC)c2ccc(=O)oc2c1 | 116% | 103% | 90.3% | 107% | 112% | 130% | 110% | 97.1% | 105% | 111% | 107% | 101% | 100% | 94.8% | 98.9% | – | 109%
17 | COC(=O)C(C)Oc1ccc(OC#N)cc1 (centres undefined) | 103% | 104% | 94.5% | 95.8% | 103% | 105% | 105% | 90.1% | 99.9% | 120% | 102% | 95.6% | 98% | 105% | 99.8% | – | 108%
18 | CS(=O)CC1=NC(=N)N=C1CS(C)=O (centres undefined) | 107% | 99.9% | 111% | 103% | 108% | 113% | 118% | 89.9% | 103% | 110% | 109% | 108% | 95% | 104% | 108% | – | 102%
19 | Cc1cc(C(O)(c2ccc(Nc3ccccc3)cc2)c2ccc(Nc3ccc(S(=O)(=O)O)cc3)cc2)ccc1N (centres undefined) | -28.8% (active) | 6.11% (active) | -65.8% (active) | -5.82% (active) | 31.3% | 5.51% (active) | -29.1% (active) | 1.91% (active) | – | 22.6% | -67.4% (active) | -32.6% (active) | -3.23% (active) | -20.5% (active) | 4.39% (active) | -5.86% (active) | 6.56% (active)
20 | O=C(Cc1nc2ccc([N+](=O)[O-])cc2nc1CC(=O)c1ccccc1)c1ccccc1 | 42.9% | 50% | 89.6% | 34.3% | 103% | 79.2% | 60.1% | 51.6% | 29.8% | 37.3% | 63.3% | 62.6% | 30.1% | 89% | 39.4% | – | 34.8%

From PubChem BioAssay (NCI)
